Structures are written as SMILES. Out of some 39,000 compounds screened, about 1,500 (3.8%) were called active. Many of the other results were omitted from the sample, so actives are more common in it than they were.

The test system of this assay is HSkMC (human skeletal muscle cells). Put plainly: cytotoxicity call (relative viability < 0.9). The note with it: 10 µM.
Regarding `O=C(O)CC[C@H]1CCCCN1`, the cytotoxicity call is “inactive”. Regarding `CC(C)NC(=O)Nc1ccc2c(c1)CC(=O)N([C@H](C)CO)C[C@H](C)[C@H](CN(C)S(=O)(=O)c1cn(C)cn1)O2`, the cytotoxicity call was “inactive”. The value for `COc1ccc(NC(=O)Nc2ccc3c(c2)C(=O)N([C@@H](C)CO)C[C@@H](C)[C@@H](CN(C)Cc2ccc(C(F)(F)F)cc2)OCCCC[C@H](C)O3)cc1` was “inactive”; that for `C[C@@H]1CN([C@H](C)CO)C(=O)c2cc(NS(=O)(=O)c3ccc(F)cc3)ccc2O[C@@H](C)CCCCO[C@H]1CN(C)Cc1ccc(C(F)(F)F)cc1` was “inactive”; that for `C[C@@H]1CN([C@@H](C)CO)S(=O)(=O)c2ccc(C#CC3CCCC3)cc2O[C@H]1CN(C)C(=O)Cc1ccncc1` was “inactive”. The value for `COc1ccc(S(=O)(=O)Nc2ccc3c(c2)CC(=O)N([C@H](C)CO)C[C@H](C)[C@@H](CN(C)Cc2ccc(Oc4ccccc4)cc2)O3)cc1` was “inactive”; that for `CC(CCC(=O)O)C1CCC2C3C(O)CC4CC(O)CCC4(C)C3CCC12C` (centres undefined) was “inactive”; that for `C[C@@H]1CN([C@@H](C)CO)C(=O)c2cc(NC(=O)Nc3ccc(F)cc3)ccc2O[C@@H](C)CCCCO[C@@H]1CN(C)C(=O)C1CCCCC1` was “inactive”. Consider `C[C@H](CO)N1C[C@H](C)[C@@H](CN(C)Cc2ccc(-c3ccccc3)cc2)Oc2ccc(NS(=O)(=O)c3ccc(Cl)cc3)cc2C1=O`, for which the cytotoxicity call is “active”.

Take `C[C@H]1CN([C@@H](C)CO)C(=O)Cc2cc(NS(=O)(=O)c3ccccc3)ccc2O[C@@H]1CN(C)Cc1ccc(Oc2ccccc2)cc1`: the cytotoxicity call is “active”.

As for `Cc1c(-c2ccc(C(N)=O)c3[nH]c4cc(C(C)(C)O)ccc4c23)cccc1-n1cnc2ccccc2c1=O`, the cytotoxicity call is “active”. As for `C[C@@H]1CCCCO[C@@H](CN(C)S(=O)(=O)c2cccs2)[C@H](C)CN([C@H](C)CO)C(=O)c2cc(NC(=O)Nc3cccc4ccccc34)ccc2O1`, the entry is “inactive”; as for `C[C@H]1O[C@@H](O[C@H]2CC[C@@]3(C)[C@@H](CC[C@@]4(C)[C@@H]3CC=C3[C@H]5C[C@](C)(C(=O)O)CC[C@]5(C(=O)O[C@H]5O[C@@H](CO)[C@@H](O)[C@@H](O)[C@@H]5O)CC[C@@]34C)[C@@]2(C)CO)[C@@H](O)[C@@H](O[C@H]2O[C@@H](CO)[C@@H](O)[C@@H](O)[C@@H]2O)[C@@H]1O`, “inactive”. For the molecule `CN(C)Cc1cn(CC[C@H]2CC[C@@H](NC(=O)Cc3cccnc3)[C@H](CO)O2)nn1`, the cytotoxicity call was “inactive”. The value for `C[C@@H]1CCCCO[C@H](CN(C)Cc2ccccc2)[C@@H](C)CN([C@@H](C)CO)C(=O)c2cc(NC(=O)Cc3ccccc3)ccc2O1` was “inactive”. Consider `Cc1ccc2c(c1)/C(=C/c1ccncc1)c1cc3ccccc3nc1-2`, for which the cytotoxicity call was “inactive”.

As to `CC(C)NC(=O)N(C)C[C@H]1Oc2cc(-c3ccccc3F)ccc2S(=O)(=O)N([C@H](C)CO)C[C@H]1C`, the cytotoxicity call is “inactive”. As for `CN1CCN(C(=O)C[C@@H]2CC[C@H]3[C@@H](COC[C@@H](O)CN3C(=O)C3CCCC3)O2)CC1`, the entry is “inactive”; as for `C[C@@H]1CCCCO[C@@H](CN(C)Cc2ccc(Cl)c(Cl)c2)[C@H](C)CN([C@H](C)CO)C(=O)c2cc(NC(=O)Nc3ccc4c(c3)OCO4)ccc2O1`, “inactive”.

As for `C[C@@H]1CN([C@@H](C)CO)C(=O)Cc2cc(NC(=O)Nc3ccc(F)cc3)ccc2O[C@H]1CN(C)C(=O)Nc1ccc(C(F)(F)F)cc1`, the cytotoxicity call is “inactive”.

As for `C[C@H](CO)N1C[C@H](C)[C@@H](CN(C)Cc2ccc(C(=O)O)cc2)Oc2c(NC(=O)Nc3cccc4ccccc34)cccc2C1=O`, the cytotoxicity call is “inactive”. The value for `CC(C)C(=O)Nc1cccc(Cl)c1` was “inactive”; that for `C[C@@H]1CN([C@@H](C)CO)C(=O)c2cccc(NC(=O)C3CCCCC3)c2O[C@H]1CN(C)Cc1ccc(C(F)(F)F)cc1` was “inactive”. As for `C[C@@H]1CCCCO[C@H](CN(C)S(=O)(=O)c2ccccc2)[C@@H](C)CN([C@@H](C)CO)C(=O)c2cc(NC(=O)C3CCCCC3)ccc2O1`, the entry is “inactive”; as for `C[C@H](CO)N1C[C@H](C)[C@@H](CN(C)Cc2ccc(-c3ccccc3)cc2)Oc2ccc(NS(=O)(=O)c3cccs3)cc2C1=O`, “inactive”; as for `C[C@@H]1CN([C@H](C)CO)C(=O)Cc2cc(NS(=O)(=O)c3ccc(F)cc3)ccc2O[C@@H]1CN(C)Cc1ccc(Cl)c(Cl)c1`, “active”.

Consider `COc1ccc(NC(=O)N(C)C[C@@H]2OCCCC[C@H](C)Oc3ccc(NC(=O)NC4CCCCC4)cc3C(=O)N([C@H](C)CO)C[C@@H]2C)cc1`, for which the cytotoxicity call is “inactive”.

With `Cc1noc(C)c1S(=O)(=O)N(C)C[C@@H]1Oc2c(NC(=O)c3cnccn3)cccc2C(=O)N([C@H](C)CO)C[C@@H]1C`, the cytotoxicity call was “inactive”. The value for `Cc1ccc(S(=O)(=O)Nc2ccc3c(c2)C(=O)N([C@H](C)CO)C[C@H](C)[C@H](CN(C)S(C)(=O)=O)O3)cc1` was “inactive”; that for `Cc1ccc(S(=O)(=O)N(C)C[C@@H]2OCCCC[C@H](C)Oc3ccc(NC(=O)CCCCCC(=O)Nc4ccccc4N)cc3C(=O)N([C@H](C)CO)C[C@@H]2C)cc1` was “inactive”.

`CCC[C@@H](O)C#Cc1cnc2c(c1)C(=O)N([C@H](C)CO)C[C@H](C)[C@H](CN(C)Cc1ccc3c(c1)OCO3)O2`: the cytotoxicity call is “inactive”.

As for `C[C@@H]1CCCCO[C@@H](CN(C)C(=O)NC2CCCCC2)[C@H](C)CN([C@H](C)CO)C(=O)c2cc(NC(=O)Cc3ccccc3)ccc2O1`, the cytotoxicity call is “inactive”.

Regarding `C[C@@H]1CCCCO[C@H](CN(C)C(=O)Cc2ccccc2)[C@@H](C)CN([C@@H](C)CO)C(=O)c2cc(NS(=O)(=O)c3ccc(F)cc3)ccc2O1`, the cytotoxicity call was “inactive”. On to `O=C(C[C@H]1CC[C@H]2[C@@H](COC[C@@H](O)CN2S(=O)(=O)c2ccccc2)O1)N1CCc2ccccc2C1`, for which the cytotoxicity call was “inactive”. As for `C[C@H](CO)N1C[C@H](C)[C@H](CN(C)Cc2ccccc2)Oc2ccc(NS(=O)(=O)c3cn(C)cn3)cc2CC1=O`, the entry is “inactive”; as for `C[C@H]1CN([C@@H](C)CO)C(=O)c2cccc(NC(=O)Nc3ccccc3)c2O[C@H]1CN(C)Cc1ccc(C(=O)Nc2ccccc2N)cc1`, “active”; as for `C[C@@H]1CCCCO[C@H](CN(C)Cc2ccc(Cl)c(Cl)c2)[C@H](C)CN([C@@H](C)CO)C(=O)c2cc(NC(=O)Nc3ccc4c(c3)OCO4)ccc2O1`, “active”. The value for `C[C@@H]1CN([C@@H](C)CO)C(=O)c2cccc(NC(=O)Nc3ccc(F)cc3)c2O[C@@H]1CN(C)Cc1ccc(Cl)c(Cl)c1` was “active”; that for `Cc1ccc(S(=O)(=O)Nc2ccc3c(c2)C(=O)N([C@H](C)CO)C[C@@H](C)[C@H](CN(C)Cc2ccc(Cl)c(Cl)c2)O3)cc1` was “active”.

Values taken from the antibiotic and cytotoxicity screens of Wong et al. (2023).
